Mtb hypoxia rep = inhibitors of hypoxia-regulated fluorescent reporter in Mycobacterium tuberculosis; M. tuberculosis hypoxia-regulated fluorescent reporter, fluorescence; 300,000 compounds, 0.1% hits; fluorescence inhibition, % (test concentration not listed); in the data active means fluorescence inhibition mostly above about 23%, no sharp cut-off; inactive means mostly below about 17%
FadD28 binding = inhibitors of Mycobacterium tuberculosis FadD28 bisubstrate binding; FadD28 bisubstrate probe binding, fluorescence polarization; inhibition, % at 12.5 µM; 360,000 compounds, 0.22% hits; AID 588549; in the data active means inhibition above about 8.5%, passing the limit was not always enough; inconclusive means no clear call, values can overlap the other calls
Mtb UGM inh = inhibitors of M. tuberculosis UDP-galactopyranose mutase | AID 504406 | purified UGM, fluorescence polarization probe displacement | 320,000 compounds, 0.06% hits | inhibition, % at 10 µM; in the data active means inhibition above about 10%, passing the limit was not always enough; inconclusive means no clear call, values can overlap the other calls
Rv3671c protease = inhibits the M. tuberculosis serine protease Rv3671c. P9WHR9. inhibition, % at 5.96 µM. 320,000 compounds, 0.048% hits. AID 2606; in the data active means inhibition above about 38%;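 further: extracellular domain of Rv3671c used as enzyme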
Mtb bLac sens = beta-lactam sensitization of Mtb H37Rv; M. tuberculosis H37Rv growth with meropenem, percent inhibition; 330,000 compounds, 0.27% hits; inhibition, % at 25 µM; call rule not given here;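 further: growth measured after seven days incubation then overnight dye step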
RecA intein inh = Mtb RecA intein splicing inhibition; P9WHJ3; cell-free RecA intein splicing, fluorescence; inhibition, % (test concentration not listed); 290,000 compounds, 0.75% hits; in the data active means inhibition above about 30%; inconclusive means no clear call, values can overlap the other calls
Target sequence (P9WHJ3 whole entry, looked up): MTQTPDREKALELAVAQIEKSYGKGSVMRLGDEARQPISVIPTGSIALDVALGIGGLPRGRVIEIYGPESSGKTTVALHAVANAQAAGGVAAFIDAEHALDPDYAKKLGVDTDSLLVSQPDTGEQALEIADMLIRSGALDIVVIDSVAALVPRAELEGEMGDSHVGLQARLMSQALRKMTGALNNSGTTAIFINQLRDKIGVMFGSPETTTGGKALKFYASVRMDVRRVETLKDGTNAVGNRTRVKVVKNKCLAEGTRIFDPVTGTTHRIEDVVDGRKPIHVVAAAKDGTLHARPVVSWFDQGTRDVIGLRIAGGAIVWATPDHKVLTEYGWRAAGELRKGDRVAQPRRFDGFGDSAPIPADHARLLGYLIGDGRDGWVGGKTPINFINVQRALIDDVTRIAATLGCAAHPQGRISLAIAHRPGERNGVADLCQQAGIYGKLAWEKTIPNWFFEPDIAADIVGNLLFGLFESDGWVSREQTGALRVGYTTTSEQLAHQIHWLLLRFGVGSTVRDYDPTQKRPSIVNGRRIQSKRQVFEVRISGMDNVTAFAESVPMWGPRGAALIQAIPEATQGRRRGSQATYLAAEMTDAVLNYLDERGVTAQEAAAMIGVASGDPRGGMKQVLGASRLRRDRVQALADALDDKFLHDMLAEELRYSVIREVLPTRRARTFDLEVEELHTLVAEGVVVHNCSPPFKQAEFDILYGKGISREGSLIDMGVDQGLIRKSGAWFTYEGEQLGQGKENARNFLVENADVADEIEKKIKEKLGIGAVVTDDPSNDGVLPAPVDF
Of the large screens only hits and unclear results are named; the others gave an inactive call; ! = not active in a repeat. An excerpt weighted towards active compounds, which were near 0.92% of everything screened.

COc1ccc(NC(=O)/C(C#N)=C/c2ncc([N+](=O)[O-])n2C)c(OC)c1	RecA intein inh 37
COC(=O)c1ccc(NC(=O)Nc2ccc(F)c(Cl)c2)cc1	none
O=C(NCc1ccc(Cl)cc1)c1ccc(CNc2c(N3CCOCC3)c(=O)c2=O)cc1	Mtb bLac sens inconclusive
O=C(Cn1c(=O)cnc2ccccc21)Nc1cccc(S(=O)(=O)N2CCOCC2)c1	Mtb hypoxia rep 28 (no result: RecA intein inh)
O=C1NC(=O)N(c2ccc3c(c2)OCO3)C(=O)/C1=C/c1ccc(N2CCCCC2)o1	none
COC(=O)CCC(=O)OC1(C)C(=O)C2=CN(CCN3CCOCC3)C(c3ccc(OC)cc3)=CC2=C(Br)C1=O (stereo not drawn)	none (no result: Mtb hypoxia rep, FadD28 binding)
Nc1cccc(N2C(=O)c3cccc4c(N)ccc(c34)C2=O)c1	Mtb UGM inh 29 (no result: Mtb hypoxia rep)
O=C1CCN(N=Nc2cccc(Cl)c2)N1	RecA intein inh 40 (no result: Mtb hypoxia rep, FadD28 binding)
CCc1ccc(/C=C(/C#N)C(N)=S)s1	none (no result: RecA intein inh)
COc1ccc(C=NNc2ccc(S(=O)(=O)Nc3ccccc3C(=O)O)cc2[N+](=O)[O-])c(OC)c1	FadD28 binding 31.7 (no result: RecA intein inh)
C=CCNc1nc(C(=O)OCC(=O)NCc2cccc(Cl)c2)cs1	Mtb hypoxia rep 34 (no result: RecA intein inh)
O=C1NC(=S)S/C1=C\c1ccc(SCc2ccccc2)o1	FadD28 binding 18 (no result: RecA intein inh)
COc1cc2c3nnc(-c4ccccc4)c-3cn(Cc3ccccc3F)c2cc1OC	Mtb UGM inh 11 (no result: FadD28 binding)
CSc1ccc(C(c2c(C(=O)O)[nH]c3ccccc23)c2c(C(=O)O)[nH]c3ccccc23)cc1	FadD28 binding 38
CCN1C(=O)CSC1=NS(=O)(=O)c1ccccc1	none (no result: FadD28 binding, Mtb UGM inh, Rv3671c protease, Mtb bLac sens, RecA intein inh)
C=CCC(CC(=O)NC(CO)Cc1ccccc1)C(=O)NC(COC(=O)C(CC=C)Cc1ccc(F)cc1)Cc1ccccc1 (stereo not drawn)	Mtb hypoxia rep 38! (no result: FadD28 binding, Mtb UGM inh, Rv3671c protease, Mtb bLac sens, RecA intein inh)
O=C1C2C3CCC(C3)C2C(=O)N1c1ccc(OS(=O)(=O)c2ccccc2)cc1 (stereo not drawn)	none
COc1ccc(/C=C2\C(=O)N(c3c(Cl)cc(Cl)cc3Cl)N=C2NC(=O)c2cccc([N+](=O)[O-])c2)cc1	FadD28 binding 8.4 (no result: RecA intein inh)
CCCNC(=O)[C@H](C)NC(=O)c1ccc(Br)cc1	none
O=C(COC(=O)C1CC2CCCC(C1)C2=O)Nc1ccc(F)c(Cl)c1 (stereo not drawn)	Mtb hypoxia rep 22 (no result: RecA intein inh)
O=C(Cn1nc(-c2cccc(Cl)c2)ccc1=O)Nc1ccccc1Br	none
Fc1ccc(-n2nnc(-c3ccccc3Cl)n2)cc1	none
O=C(COC(=O)c1ccc2c(c1Cl)C(=O)c1ccccc1C2=O)NC1CC1	RecA intein inh 41
O=C(Nc1ccc(N2CCOCC2)cc1)C1CCCN(S(=O)(=O)c2ccccc2)C1 (stereo not drawn)	none
N=c1c2c(-c3ccccc3)c(-c3ccccc3)n(Cc3ccco3)c2ncn1CCCN1CCOCC1	FadD28 binding 8.8
COc1cccc2c1C(=O)c1c(O)c3c(c(O)c1C2=O)CC(O)(C(C)=O)CC3OC1CC(O)C(O)C(C)O1 (stereo not drawn)	FadD28 binding 66 (no result: Mtb hypoxia rep, Mtb UGM inh, Rv3671c protease, Mtb bLac sens, RecA intein inh)
Cc1ccc(S(=O)(=O)N2CCCN(S(=O)(=O)c3ccc(C)c(C)c3)CC2)cc1C	none (no result: Mtb hypoxia rep, RecA intein inh)
CC1CN(C(=O)CSc2nnc(NC(=O)NC(C)(C)C)s2)CC(C)O1 (stereo not drawn)	none
Nc1ccc2c3c(cccc13)C(=O)N(c1ccccc1)C2=O	none (no result: Mtb UGM inh, Rv3671c protease, Mtb bLac sens)
CCC1=NN2C(=N)/C(=C\c3ccc(SCc4ccco4)o3)C(=O)N=C2S1	FadD28 binding 11 (no result: RecA intein inh)
O=Cc1sc(=O)n(Cc2cccc(C(=O)O)c2)c1Cl	RecA intein inh 54
CC(C)CN1CCC(Oc2cccc(C(=O)NCCc3ccccc3)c2)CC1	none
Cn1c(=O)c(NC2CCCCC2)c2c3c(cccc31)C(=O)c1ccccc1-2	none (no result: Mtb UGM inh, Rv3671c protease, Mtb bLac sens, RecA intein inh)
CCOC(=O)N1CCN(C(=O)CSc2nc(-c3cccc(C)c3)ns2)CC1	Mtb hypoxia rep 44
CC[n+]1c(-c2ccccc2)c2cc(N)ccc2c2ccc(N)cc21	FadD28 binding 15.0 (no result: Mtb hypoxia rep, Mtb UGM inh, Rv3671c protease, Mtb bLac sens, RecA intein inh)
CCCC1=NN2C(=N)/C(=C\c3cc(C)n(Cc4ccccc4)c3C)C(=O)N=C2S1	none
N#Cc1ccc(/C=C/C(=O)c2ccccc2)cc1	Mtb hypoxia rep 36
Cc1cccc(N2CCN(C(=O)NC3CCCCC3)CC2)c1C	none (no result: RecA intein inh)
O=C(OCn1ncc(Br)c(Br)c1=O)c1c(F)cccc1F	RecA intein inh 53 (no result: Mtb hypoxia rep, FadD28 binding)
[O-]/C(=C(\C(=S)Nc1ccccc1F)[n+]1ccccc1)c1ccc(OC(F)F)cc1	none
COc1cc(C(=O)Nc2sc(C(=O)N3CCOCC3)c(C)c2C#N)cc(OC)c1OC	none
CCOC(=O)C(CC)Sc1ccc2nnc(-c3cccnc3)n2n1 (stereo not drawn)	none
CCC(CC)NC(=O)Nc1cccc(C)c1C	none
CCOC(=O)c1ccc(NC(=O)C2C3CCCCC32)cc1 (stereo not drawn)	none (no result: Rv3671c protease)
COc1ccc(-c2nnc(NC(=O)CSc3ccccc3)s2)cc1OC	none
O=C(COC(=O)Cc1cccs1)NCC(=O)Nc1ccc(F)cc1	Mtb hypoxia rep 33 (no result: RecA intein inh)
CS(=O)(=O)N(CC(=O)N1CCOCC1)c1cccc(Cl)c1	none (no result: Mtb hypoxia rep, Mtb UGM inh, Rv3671c protease, Mtb bLac sens, RecA intein inh)
COC(=O)c1ccc(COc2ccc(/C=N/Nc3cccc(C(=O)O)c3)cc2)cc1	FadD28 binding 11 (no result: Mtb hypoxia rep)
COc1cccc(-c2nnc(NC(=O)c3ccco3)s2)c1	none
C=CCOc1ccc(C=NNc2ccc(S(=O)(=O)Nc3ccccc3C(=O)O)cc2[N+](=O)[O-])cc1OC	FadD28 binding 31.6 (no result: RecA intein inh)
Cc1ccc(C)c(NC(=S)/C(=C(\[O-])c2ccc(OC(F)F)cc2)[n+]2ccccc2)c1	RecA intein inh 32.6
Cc1ccc(NC2=C(Cl)C(=O)OC2OC(=O)c2ccco2)cc1C (stereo not drawn)	RecA intein inh 54
Cc1ccc(-c2nn(-c3ccccc3)cc2C=C2C(=O)CC(C)(C)CC2=O)cc1	none
CCN(C(=O)COC(=O)c1ccc(O)cc1O)c1c(N)n(Cc2ccccc2)c(=O)[nH]c1=O	Mtb UGM inh 10 (no result: FadD28 binding, RecA intein inh)
CC(C)N(CC(=O)Nc1ccc(Cl)cc1C(F)(F)F)C(=O)CCl	RecA intein inh 59
O=C(O)[C@@H](c1ccccc1)N1Cc2ccccc2C1=O	RecA intein inh 32.1
O=S(=O)(N/N=C1/CC(c2ccccc2)Oc2ccccc21)c1ccccc1 (stereo not drawn)	none (no result: Mtb UGM inh, Rv3671c protease, Mtb bLac sens, RecA intein inh)
Cc1ccc(C2(C)NC(=O)N(CC(=O)N3c4ccccc4NC(=O)CC3C)C2=O)cc1 (stereo not drawn)	Mtb hypoxia rep 13 (no result: RecA intein inh)
Cc1cccc(N2CCN(C(=O)c3ccc4c(c3)NC(=O)C(CSCc3ccc(F)cc3)N4)CC2C)c1 (stereo not drawn)	RecA intein inh 32.5 (no result: Mtb hypoxia rep, FadD28 binding)
Cn1cnc([N+](=O)[O-])c1NC(C)(C)C	none (no result: Mtb hypoxia rep)
